From PubChem BioAssay
Pol eta inh = inhibitors of human DNA polymerase eta | Q9Y253 | recombinant Pol eta, fluorescent DNA replication assay | Potency, µM (doses to about 114 µM), actives largely listed as inhibitors | 1.2% of 390,000 active | AID 588591
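Fluorescent replication assay: 50 nM final substrate added after a 15 min room-temperature compound preincubation with 10 nM enzyme. Signal taken at 0 min and again at 10 min.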
FEN1 inhibitor = blocks human flap endonuclease 1 | Recombinant FEN1 flap cleavage, fluorescence, 15 min | Potency, µM (highest dose often 114 µM), most hits filed as inhibitors | 0.35% of 390,000 active; also: nearly all actives have a fitted effect of over 65% in size
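With each library titrated from low to high concentration, compounds met 10 nM FEN1 for 15 min at room temperature before 50 nM substrate was added; readings at 0 and 15 min fed four-parameter Hill curve fits.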
POLB inh = blocks human DNA polymerase beta activity; P06746; Pol beta primer extension/strand displacement, fluorescence kinetic; Potency, µM (highest dose often 114 µM), actives largely listed as inhibitors; 1.3% of 340,000 active
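Homogeneous kinetic assay of primer extension and strand displacement by 10 nM Pol beta, preincubated 15 min at room temperature with compound before 50 nM substrate (final) was added. Read at 0 and 10 min; four-parameter Hill fit.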
WRN helicase inh = WRN helicase (human) inhibition; Potency, µM (doses to about 114 µM), most hits filed as inhibitors; 0.46% of 360,000 active; Q14191; WRN helicase unwinding, fluorescent forked duplex, kinetic; AID 651768; also: nearly all actives have a fitted effect of over 55% in size
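Primary qHTS, 1536-well format. 20 nM WRN + compound, 15 min RT; start with 100 nM forked fluorophore/quencher duplex, 2 mM ATP (final); kinetic read ex 525/em 598 nm.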
Pol iota inh = blocks human DNA polymerase iota activity; Q9UNA4; Pol iota fluorescent replication assay, 10 min; Potency, µM (top dose mostly 115 µM), hits mostly inhibitors; 1% of 390,000 active
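Fluorescent replication assay read twice, at 0 min and 10 min after adding 50 nM (final) substrate. Enzyme (10 nM) and compounds were first incubated 15 min at room temperature; enzyme-free buffer wells were negative controls.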
POLK inh = DNA polymerase kappa (human) inhibition. 0.53% of 400,000 active. purified Pol kappa, fluorescent DNA synthesis assay, 10 min. AID 588579. Potency, µM (highest dose often 107 µM), most hits filed as inhibitors
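Kinetic fluorescence readout at 0 and 10 min followed reaction start with substrate at 50 nM final. Beforehand, enzyme (10 nM Pol kappa) stood 15 min with compound at room temperature; buffer-only wells were negative controls.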
Numbers stand for hits; n = inactive; u = inconclusive; x = not tested or not shown; ! = a repeat was not active; [ ] = another dose, or the depositor's remark. Sampled rows, rich in hits. Any-hit rate of the full collection: about 2.4%. Calls follow the shape of the dose curve; as a rule, active = well fitted curve in the direction sought with a large enough effect; inconclusive = small, poorly fitted or top-dose-only effect, or another doubt; inactive = no such curve, though single readings can be large; an effect the other way counts as inactive or inconclusive.

SMILES | Pol eta inh | FEN1 inhibitor | POLB inh | WRN helicase inh | Pol iota inh | POLK inh
COc1cc(C2c3cc4c(cc3C(OC(C)=O)[C@H]3COC(=O)C23)OCO4)cc(OC)c1OC (some centres undefined) | x | x | x | x | x | n
N#CC(C#N)=Cc1ccc(O)c(O)c1 | 7.9µM! | n | n | n | u | 11µM!
C=C1C(=O)O[C@@H]2C[C@@H](C)[C@H]3C=CC(=O)[C@]3(O)C[C@@H]12 | 32µM | n | n | n | u | n
CON(C)C(=O)Nc1ccc(Br)c(Cl)c1 | x | x | x | x | x | n
O=C(CN1CCOCC1)c1ccc2ccccc2c1 | x | n | x | x | n | n
O=c1c2ccccc2nc(CSc2ncnc3nc[nH]c23)n1-c1ccccc1Cl | n | n | 40µM | n | n | n
Cc1c(F)c(F)c(COC(=O)C2C(/C=C(\Cl)C(F)(F)F)C2(C)C)c(F)c1F (centres undefined) | x | x | x | x | x | n
COc1cc(C=C(C#N)C#N)cc(O)c1O | 11µM | x | n | x | u | x
O=Cc1c(C(=O)O)n(Cc2ccc(Cl)cc2)c2ccccc12 | 50µM | n | u | n | u | n
O=C1NC(=O)C(=Cc2coc3ccccc3c2=O)C(=O)N1 | n | n | n | n | n | n
Cc1[nH]c(=O)n(C(C)(C)C)c(=O)c1Cl | x | x | x | x | x | n
CCc1ccc(N2NC(=O)/C(=C/C=C/c3ccco3)C2=O)cc1 | u | n | u | u | 18µM | u
C[C@H](N)[C@H](O)c1ccc(O)c(O)c1 | x | x | x | x | x | 0.75µM
O=S(=O)(c1ccc(Cl)cc1)c1cc(Cl)c(Cl)cc1Cl | x | x | x | x | x | n
NS(=O)(=O)c1ccc(-c2ccc(C=C3C(=O)NC(=O)NC3=O)o2)cc1 | n | u | n | n[11.6 µM] | u | n
O=C1OC(c2cc(I)c(O)c(I)c2)(c2cc(I)c(O)c(I)c2)c2ccccc21 | x | x | x | x | x | 3.5µM
ClC1=C(Cl)C(Cl)(C2(Cl)C(Cl)=C(Cl)C(Cl)=C2Cl)C(Cl)=C1Cl | x | x | x | x | x | 6.7µM
N#CC(=Cc1ccc(O)c(O)c1)C(N)=S | 3.2µM | x | 2.8µM | x | 6.3µM | x
C=C1C(=O)OC2CC3(C)OC3CCC(C)=CC(OC(C)=O)C12 (centres undefined) | n | n | x | n | n | n
COc1cc(OC)c(NS(=O)(=O)c2cc(-c3cnc(C4CC4)o3)ccc2C)cc1Cl | n | n | n | x | u | n
CC(C)Oc1ccc(C2C(C#N)=C(N)Oc3c2c(=O)oc2ccccc32)cc1 (centres undefined) | u | n | n | n | n | n
O=c1[nH]sc2cc(F)ccc12 | n | u | u | 32µM | n | n
O=C1NC(=O)C(Nc2ccccc2)C(=O)N1 | n | n | x | n[11.6 µM] | 3.2µM | n
O=C1NC(=O)N(Cc2cccs2)C(=O)/C1=C/c1ccc(N2CCOCC2)cc1 | n | n | n | 56µM | n | n
Cc1ccc(C2NC(=S)NC(c3ccc(C)cc3)C23C(=O)NC(=O)NC3=O)cc1 (centres undefined) | n | n | n | n | n | n
SMILES | Pol eta inh | FEN1 inhibitor | POLB inh | WRN helicase inh | Pol iota inh | POLK inh
Cc1c(N=Cc2c(O)n(Cc3ccccc3)c(=O)[nH]c2=O)c(=O)n(-c2ccccc2)n1C | n | n | n | n | n | n
Cc1ccc(-n2c(O)c(C=NCc3ccco3)c(=O)[nH]c2=S)cc1C | u | n | u | u | 20µM | 40µM
CCn1c(N)c(C(=O)NC)sc1=S | n | n | n | 56µM | u | n
O=c1[nH]c(=O)n(Cc2ccco2)c(O)c1C=NCCN1CCOCC1 | 10µM | n | n | n | u | n
C/C=C1/C[N@@+]2(C)CC[C@]34C(=C(C=O)[C@H]1C[C@H]32)Nc1ccccc14 | x | x | x | x | x | n[19.4 µM]
O=c1[nH]c(=S)n(-c2ccccc2F)c(O)c1C=NCc1ccco1 | n | n | n | n | n | n
CCCc1cc(=O)oc2cc(OCc3ccc(C(=O)O)o3)ccc12 | u | n | 71µM | n[11.6 µM] | n | n
CC[C@]1(O)CC(O[C@@H]2CC(N(C)C)C(O)C(C)O2)c2c(cc3c(c2O)C(=O)c2c(O)cccc2C3=O)C1C(=O)OC (some centres undefined) | x | x | x | x | x | 6.3µM
CCOC(=O)COc1ccc(/C=C2\C(=O)NC(=S)N(c3ccc(OC)cc3)C2=O)cc1OC | n | n | n | n | n | n
COc1cccc2c1C13CC[N+]4(CC5CC5)CO[C@]1(CCC(=O)C3)C4C2 | x | x | x | x | x | n[19.4 µM]
COC(=O)C1=C(c2ccc(F)cc2OCc2ccccc2)C[C@@H]2CC[C@H]1N2C(=O)NCc1ccco1 | 45µM | n | x | n | u | u
CCC(C)c1ccc(N2C(=O)NC(=O)/C(=C/c3cccn3CCOc3ccc(C)cc3)C2=O)cc1 (centres undefined) | n | n | n | n[11.6 µM] | 35µM | n
CC[C@@]1(O)CC(O)c2c(cc3c(c2O)C(=O)c2c(O)ccc(O)c2C3=O)C1C(=O)OC (some centres undefined) | x | x | x | x | x | 25µM
COC(=O)C1=C(C(=O)OC)C2OC1c1cc3ccccc3cc12 | n | n | x | 40µM | n | n
CCOC(=O)c1c(/N=C/C2C(=O)NC(=S)NC2=O)sc(C)c1C | x | x | n | x | x | x
COc1ccc(-c2cc(=O)c3cc(OCC(=O)OC(C)C)ccc3o2)cc1 | n | n | n | x | n | n
CC(C)c1cc2c(c(O)c1O)[C@@]1(C(=O)O)CCCC(C)(C)[C@@H]1CC2 | x | x | x | x | x | n
Cc1cc(C=C2C(=O)NC(=S)NC2=O)c(C)n1-c1ccc2c(c1)OCO2 | 20µM | n | 89µM | u | 20µM | 79µM
Cc1ccc(NC2C(=O)NC(=O)NC2=O)cc1 | 79µM | n | x | n | 0.71µM | n
N#Cc1ccc(CN2CC[C@@]3(CCCNC3)C2)cc1 | x | x | x | x | x | n
CCn1c(=S)sc2c(=O)[nH]c(SCC(=O)Nc3cc(OC)ccc3OC)nc21 | 50µM | n | n | n[11.6 µM] | u | n
CCN1C(=O)NC(=O)/C(=C\c2ccc(N3CCOCC3)cc2OC)C1=O | x | x | n | x | x | x
COc1cc(N2CCOCC2)ccc1/C=C1\C(=O)NC(=O)N(C2CCCCC2)C1=O | n | n | n | 79µM | n | n
CN1CCc2cc3c(c4c2C1Cc1ccccc1-4)OCO3 (centres undefined) | n | u | 16µM | n[11.6 µM] | u | n
CCCN(CCC)CCc1ccc(O)c(O)c1 | n | x | n | x | n | n
SMILES | Pol eta inh | FEN1 inhibitor | POLB inh | WRN helicase inh | Pol iota inh | POLK inh
CC(Cc1ccc(OCC(=O)O)cc1)NCC(O)c1cccc(Cl)c1 (centres undefined) | n | x | n | x | n | n
O=C1NC(=O)C(=C/C=C/c2coc3ccc(Br)cc3c2=O)C(=O)N1 | x | x | 1.6µM | x | x | x
CNS(=O)(=O)c1ccc(-c2ccc(C=C3C(=O)NC(=O)NC3=O)o2)cc1 | n | u | u | u | 22µM | n
CC(Cc1cccc(C(F)(F)F)c1)NCCCc1ccccc1 (centres undefined) | x | x | x | x | x | n[19.4 µM]
COc1ccc(-n2c(/C=C3\C(=O)Nc4ccccc43)nc3ccccc3c2=O)cc1 | n | n | n | n | u | n
C[C@@H](N)[C@@H](O)c1ccc(O)c(O)c1 | x | x | x | x | x | 1µM
O=c1[nH]c(=O)n(Cc2ccco2)c(O)c1C=NCc1ccco1 | 89µM | n | u | n[11.6 µM] | 40µM | n
